High-throughput results as filed in PubChem.
Rows were chosen to be rich in hits. Some 3.8% of all compounds tested hit in one or more screens of this group.
Sfp PPTase inh: Sfp phosphopantetheinyl transferase inhibition | Q9F4F7 | actives 3.5% (n = 310,000) | Potency, µM, hits mostly inhibitors | AID 1490 | Biochemical Sfp PPTase activity, qHTS;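 further: the enzyme is Sfp with the accession as filed and its product quenches rhodamine fluorescence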
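Buffer: 50 mM Hepes-Na pH 7.6, 10 mM MgCl2, 0.01% Nonidet P-40, 0.01% BSA. Enzyme 15 nM, pre-exposed to compound 15 min; substrates then added and fluorescence change tracked over 30 min.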
VDR inh: vitamin D3 receptor (human) inhibition | P11473 | VDR-SRC2-3 peptide fluorescence polarization, 2 h | Potency, µM, actives largely listed as inhibitors | actives 0.93% (n = 400,000) | AID 504847
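Signal is fluorescence polarization, reporting how far test compounds block the interaction of VDR with the SRC2-3 coregulator peptide after a 2 h room-temperature incubation.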
rTrxR1 inhibitor: rat TrxR1 inhibition | O89049 | recombinant rTrxR1, NADPH fluorescence consumption, selenite substrate | Potency, µM (top dose mostly 114 µM), actives largely listed as inhibitors | actives 1% (n = 390,000) | AID 588453; further: nearly all actives have a fitted effect of over 65% in size
Target sequence (O89049 whole entry, looked up): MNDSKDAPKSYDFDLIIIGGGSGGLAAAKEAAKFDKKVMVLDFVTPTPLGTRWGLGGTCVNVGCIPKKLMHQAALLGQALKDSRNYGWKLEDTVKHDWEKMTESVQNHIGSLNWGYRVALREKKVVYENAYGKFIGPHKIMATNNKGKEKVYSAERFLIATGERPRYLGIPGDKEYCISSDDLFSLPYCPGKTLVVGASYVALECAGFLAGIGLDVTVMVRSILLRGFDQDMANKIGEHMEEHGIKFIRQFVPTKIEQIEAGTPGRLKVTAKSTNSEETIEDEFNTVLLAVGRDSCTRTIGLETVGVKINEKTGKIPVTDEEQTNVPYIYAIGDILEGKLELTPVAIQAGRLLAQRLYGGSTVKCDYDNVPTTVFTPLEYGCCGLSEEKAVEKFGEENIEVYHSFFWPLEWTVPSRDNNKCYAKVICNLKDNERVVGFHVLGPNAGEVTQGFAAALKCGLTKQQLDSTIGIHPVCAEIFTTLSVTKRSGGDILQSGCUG
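Rat TrxR1 (90 nM in the dispensed reagent) was pre-reduced with 400 uM NADPH for 5 min at room temperature, then incubated with compound for 15 min. After 400 uM selenite was added, NADPH fluorescence (Ex 340/Em 450 nm) was followed for 8 min.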
TrxR1 substrate: is turned over as a substrate by rat TrxR1. purified TrxR1 substrate turnover, NADPH consumption readout. Potency, µM (top dose mostly 114 µM). actives 0.01% (n = 390,000). AID 588456; further: nearly all actives have a fitted effect of over 50% in size
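Rat TrxR1, dispensed at 90 nM, was prereduced with 400 uM NADPH (final) for 5 min at ~22 deg C, then incubated with compound 15 min before 400 uM selenite. A first-read NADPH fluorescence drop versus no-compound background flagged substrates.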
KAT2A inh: inhibitors of human GCN5L2 histone acetyltransferase; Potency, µM (titrated, usually from 58.9 µM), hits mostly inhibitors; actives 0.21% (n = 390,000); GCN5L2 HAT assay, ThioGlo1 CoA-SH fluorescence
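Preincubate 20nM GCN5L2 with compound 15 min, RT → add 50uM ThioGlo1 + 75uM H3(1-25) + 70uM acetyl-CoA → read fluorescence 0 and 20 min. Primary qHTS; fluorescent artifacts likely.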
GLS inh: glutaminase GLS (human) inhibition | O94925 | GLS enzymatic activity, qHTS titration | Potency, µM (highest dose often 45.5 µM), actives largely listed as inhibitors | actives 0.21% (n = 410,000)
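Two-point fluorescence kinetic (t0, 30 min RT) for hKGA; glutamate detected via glutamate oxidase–HRP–Amplex Red. Substrate: 1 mM L-glutamine solution; buffer 45 mM KH2PO4, pH 8.2.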
Hits are given with their value; ! = a repeat was not active; [ ] = remark or other dose. The call rests on the fitted dose curve; in most records, active means well fitted curve in the direction sought with a large enough effect; inconclusive means small, poorly fitted or top-dose-only effect, or another doubt; inactive means no such curve, though single readings can be large; an effect the other way counts as inactive or inconclusive.

Results for Cc1c(C(=O)OCc2ccccc2)[nH]c2c1C(=O)CC(c1ccco1)C2 (configuration not stated) ?
Sfp PPTase inh: 40µM; VDR inh: inactive; rTrxR1 inhibitor: inactive; TrxR1 substrate: inactive; KAT2A inh: inactive; GLS inh: inactive

How did COC(=O)/C=C\C(C#N)(C#N)N=Cc1ccc(OC)cc1 do in these assays?
VDR inh: 13µM; rTrxR1 inhibitor: 2.2µM; TrxR1 substrate: inactive; GLS inh: inactive

Results for O=C(/C=C/c1ccc2c(c1)OCCO2)c1ccccc1 ?
Sfp PPTase inh: inactive; VDR inh: 50.1µM; rTrxR1 inhibitor: inconclusive; TrxR1 substrate: inactive; KAT2A inh: inactive; GLS inh: inactive

Results for CCC(CC)c1nnc(NC(=O)C2CC(=O)N(CCc3ccc(OC)c(OC)c3)C2)s1 (configuration not stated) ?
VDR inh: inactive; rTrxR1 inhibitor: inactive; TrxR1 substrate: inactive; KAT2A inh: inactive; GLS inh: inactive

Results for C/C(=N\Nc1ncc(Cl)cc1Cl)c1ccc2c(c1)OCO2 ?
Sfp PPTase inh: 79.4µM; VDR inh: inactive; rTrxR1 inhibitor: inactive; TrxR1 substrate: inactive; KAT2A inh: inactive; GLS inh: inactive

How did O=C(COC(=O)c1nsc(Cl)c1Cl)NC1CCCC1 do in these assays?
Sfp PPTase inh: inactive; VDR inh: inactive; rTrxR1 inhibitor: inactive; TrxR1 substrate: inactive; KAT2A inh: inactive; GLS inh: inactive

Results for CCCCN(C(=O)c1cc(-c2ccco2)nc2ccccc12)c1c(N)n(CCC)c(=O)[nH]c1=O ?
VDR inh: inactive; rTrxR1 inhibitor: 79µM; TrxR1 substrate: inactive; KAT2A inh: inactive; GLS inh: inconclusive

How did CN(C)c1ncnc2ccc(-c3ccoc3)cc12 do in these assays?
Sfp PPTase inh: inactive; VDR inh: inconclusive; KAT2A inh: inactive

Results for CCOC(=O)c1c(-c2ccc(C)o2)csc1NC(=O)CN1CCC(C(N)=O)CC1 ?
Sfp PPTase inh: 32µM; VDR inh: inactive; rTrxR1 inhibitor: inactive; TrxR1 substrate: inactive; KAT2A inh: inactive; GLS inh: inactive

What do the screens show for `Cc1ccc(NC(=O)c2ccccc2)cc1C`?
VDR inh: inactive; rTrxR1 inhibitor: inactive; TrxR1 substrate: inactive; KAT2A inh: inactive; GLS inh: inactive

How did Cc1cc(C)nc(SCC(=O)c2cc3ccccc3oc2=O)n1 do in these assays?
Sfp PPTase inh: 18µM; VDR inh: inactive; rTrxR1 inhibitor: inactive; TrxR1 substrate: inactive; KAT2A inh: inactive; GLS inh: inactive

How did CCCCNC(=O)CS(=O)Cc1nc(-c2cccs2)oc1C (configuration not stated) do in these assays?
Sfp PPTase inh: inactive; VDR inh: inactive; rTrxR1 inhibitor: 6.3µM; TrxR1 substrate: inactive; KAT2A inh: inactive; GLS inh: inactive

Results for CCC(C)NC(=O)CN(c1ccc2c(c1)OCO2)S(=O)(=O)c1c(C)n[nH]c1C (configuration not stated) ?
Sfp PPTase inh: inactive; VDR inh: inactive; rTrxR1 inhibitor: inactive; TrxR1 substrate: inactive; KAT2A inh: inactive; GLS inh: inactive

How did Cc1ccc(OCC(=O)N/N=C/C=C/c2ccco2)c(Br)c1 do in these assays?
Sfp PPTase inh: 50µM; VDR inh: inactive; rTrxR1 inhibitor: inconclusive; TrxR1 substrate: inactive; KAT2A inh: inactive; GLS inh: inactive

How did O=C(N/N=C/C(Br)=C/c1ccccc1)c1ccncc1 do in these assays?
Sfp PPTase inh: inconclusive; VDR inh: inactive; rTrxR1 inhibitor: inactive; TrxR1 substrate: inactive; KAT2A inh: inactive; GLS inh: inactive

Results for O=C(Nc1cc(S(=O)(=O)N2CCOCC2)ccc1Cl)c1cc([N+](=O)[O-])ccc1Cl ?
VDR inh: inactive; rTrxR1 inhibitor: inactive; TrxR1 substrate: inactive; KAT2A inh: inactive; GLS inh: inactive

Results for CCOC(=O)c1c(-c2ccc(C)o2)csc1NC(=O)CSc1nncs1 ?
Sfp PPTase inh: 7.9µM; VDR inh: inconclusive; rTrxR1 inhibitor: 2.2µM; TrxR1 substrate: inactive; KAT2A inh: inconclusive; GLS inh: inactive

What do the screens show for `COC(=O)c1ccc(CSc2ccc3nnc(-c4ccc(F)cc4)n3n2)o1`?
Sfp PPTase inh: inactive; VDR inh: inactive; rTrxR1 inhibitor: inactive; TrxR1 substrate: inactive; KAT2A inh: inactive; GLS inh: inactive

Results for CCC(C)(C)c1ccc(OCCCC[n+]2cccc(C)c2C)c(C(C)(C)CC)c1 ?
Sfp PPTase inh: 45µM; VDR inh: inactive; rTrxR1 inhibitor: inactive; TrxR1 substrate: inactive; KAT2A inh: inactive; GLS inh: inactive

What do the screens show for `Cc1ccc(NC(=O)CCc2ccccc2)cc1S(=O)(=O)N1CCOCC1`?
VDR inh: inactive; rTrxR1 inhibitor: inactive; TrxR1 substrate: inactive; KAT2A inh: inactive; GLS inh: inactive

What do the screens show for `O=C(CN1CCC(NC(=O)c2cccc(F)c2)CC1)NCc1ccccc1F`?
Sfp PPTase inh: inactive; VDR inh: inactive; rTrxR1 inhibitor: inactive; TrxR1 substrate: inactive; KAT2A inh: inactive; GLS inh: inactive

Results for COc1ccc(C(=O)Nc2nc3c(s2)Cc2cc(OC)ccc2-3)cc1 ?
Sfp PPTase inh: 79µM; VDR inh: inconclusive; rTrxR1 inhibitor: inactive; TrxR1 substrate: inactive; KAT2A inh: inactive; GLS inh: inactive

Results for Cc1cc(C)cc(N(C(=O)Cn2nnc3ccccc32)C(C(=O)NCc2ccco2)c2ccncc2)c1 (configuration not stated) ?
Sfp PPTase inh: 45µM; VDR inh: inactive; rTrxR1 inhibitor: inactive; TrxR1 substrate: inactive; KAT2A inh: inactive; GLS inh: inactive

Results for Cc1c(CCOC(=O)c2ccccc2)sc[n+]1CC(=O)c1ccc(Br)cc1 ?
Sfp PPTase inh: inactive; VDR inh: inactive; rTrxR1 inhibitor: inactive; TrxR1 substrate: inactive; KAT2A inh: inactive; GLS inh: inactive

How did O=C(c1ccco1)N1CCN(C(=O)c2ccc(CS(=O)c3ccc(F)cc3)o2)CC1 (configuration not stated) do in these assays?
Sfp PPTase inh: inactive; VDR inh: inactive; rTrxR1 inhibitor: inactive; TrxR1 substrate: inactive; KAT2A inh: inconclusive; GLS inh: inactive

How did CSc1ncc(Cl)c(C(=O)Nc2ccccc2C)n1 do in these assays?
Sfp PPTase inh: inactive; VDR inh: inactive; rTrxR1 inhibitor: inactive; TrxR1 substrate: inactive; KAT2A inh: inactive; GLS inh: inactive

How did CCc1ccc(C2=NNC(=Nc3cccc(S(=O)(=O)N(C)C)c3)SC2)cc1 do in these assays?
Sfp PPTase inh: 70.8µM; VDR inh: inactive; rTrxR1 inhibitor: inactive; TrxR1 substrate: inactive; KAT2A inh: inactive; GLS inh: inactive

What do the screens show for `COc1ccc(NS(=O)(=O)c2cc(NC(=O)c3ccccn3)ccc2OC)cc1Br`?
VDR inh: inactive; rTrxR1 inhibitor: inactive; TrxR1 substrate: inactive; KAT2A inh: inactive; GLS inh: inactive

How did COc1ccccc1-c1cnc(C(O)c2ccc(Cl)cc2)[nH]1 (configuration not stated) do in these assays?
GLS inh: inactive
